# Experimental data published in the supplement of paper PMC4466140.
# Tests used:
# Experiment in all cases: SPOT peptide array binding signal intensity (averaged, normalized) (arbitrary units (background-subtracted, floor 0; scale differs between SH3 domains)); higher = stronger binding of the SH3 domain to the peptide
# CaNbp2 = biological target: CaNbp2
# How it was run: (§1)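 E. coli BL21(DE3) was used to express GST-fused SH3 domains from four yeast species, which were then purified on glutathione Sepharose. These were incubated at 10 μg/ml in TBS-based blocking buffer overnight at 4°C on cellulose membranes carrying synthetic 15-mer peptides, in which cysteines were replaced by serines. Binding signal is the replicate average of normalized, background-subtracted spot intensity, in arbitrary units that differ between domains.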
# CaRvs167 = biological target: CaRvs167
# How it was run: as §1
# CaRvs167-3 = biological target: CaRvs167-3
# How it was run: as §1
# CaSho1 = biological target: CaSho1
# How it was run: as §1
# CaSla1-D1-D2 = biological target: CaSla1-D1-D2
# How it was run: as §1
# CaSla1-D3 = biological target: CaSla1-D3
# How it was run: as §1
# ScAbp1 = biological target: ScAbp1
# How it was run: as §1
# ScBbc1 = biological target: ScBbc1
# How it was run: as §1
# ScBem1-D1 = biological target: ScBem1-D1
# How it was run: as §1
# ScBzz1-D1 = biological target: ScBzz1-D1
# How it was run: as §1
# ScBzz1-D2 = biological target: ScBzz1-D2
# How it was run: as §1
# ScCyk3 = biological target: ScCyk3
# How it was run: as §1
# ScFus1 = biological target: ScFus1
# How it was run: as §1
# ScHof1 = biological target: ScHof1
# How it was run: as §1
# ScHse1 = biological target: ScHse1
# How it was run: as §1
# ScLsb1 = biological target: ScLsb1
# How it was run: as §1
# ScLsb2 = biological target: ScLsb2
# How it was run: as §1
# ScLsb3 = biological target: ScLsb3
# How it was run: as §1
# ScLsb4 = biological target: ScLsb4
# How it was run: as §1
# ScMyo3 = biological target: ScMyo3
# How it was run: as §1
# ScMyo5 = biological target: ScMyo5
# How it was run: as §1
# ScNbp2 = biological target: ScNbp2
# How it was run: as §1
# ScPex13 = biological target: ScPex13
# How it was run: as §1
# ScRvs167 = biological target: ScRvs167
# How it was run: as §1
# ScSho1 = biological target: ScSho1
# How it was run: as §1
# ScSla1-D1-D2 = biological target: ScSla1-D1-D2
# How it was run: as §1
# ScSla1-D3 = biological target: ScSla1-D3
# How it was run: as §1
# SpAbp1-D1 = biological target: SpAbp1-D1
# How it was run: as §1
# SpBbc1 = biological target: SpBbc1
# How it was run: as §1
# SpBzz1-D1 = biological target: SpBzz1-D1
# How it was run: as §1
# SpBzz1-D2 = biological target: SpBzz1-D2
# How it was run: as §1
# SpCyk3 = biological target: SpCyk3
# How it was run: as §1
# SpHof1 = biological target: SpHof1
# How it was run: as §1
# SpHof1-2 = biological target: SpHof1-2
# How it was run: as §1
# SpHof1-3 = biological target: SpHof1-3
# How it was run: as §1
# SpHse1 = biological target: SpHse1
# How it was run: as §1
# SpLsb1 = biological target: SpLsb1
# How it was run: as §1
# SpLsb4 = biological target: SpLsb4
# How it was run: as §1
# SpMyo1 = biological target: SpMyo1
# How it was run: as §1
# SpNbp2 = biological target: SpNbp2
# How it was run: as §1
# SpPex13 = biological target: SpPex13
# How it was run: as §1
# SpRvs167 = biological target: SpRvs167
# How it was run: as §1
# SpSla1-D1-D2 = biological target: SpSla1-D1-D2
# How it was run: as §1
# SpSla1-D3 = biological target: SpSla1-D3
# How it was run: as §1
# AgAbp1 = biological target: AgAbp1
# How it was run: as §1
# AgBbc1 = biological target: AgBbc1
# How it was run: as §1
# AgBem1-D1 = biological target: AgBem1-D1
# How it was run: as §1
# AgBzz1-D1 = biological target: AgBzz1-D1
# How it was run: as §1
# AgBzz1-D2 = biological target: AgBzz1-D2
# How it was run: as §1
# AgCyk3 = biological target: AgCyk3
# How it was run: as §1
# AgFus1 = biological target: AgFus1
# How it was run: as §1
# AgHof1 = biological target: AgHof1
# How it was run: as §1
# AgHse1 = biological target: AgHse1
# How it was run: as §1
# AgLsb1 = biological target: AgLsb1
# How it was run: as §1
# AgLsb4 = biological target: AgLsb4
# How it was run: as §1
# AgMyo5 = biological target: AgMyo5
# How it was run: as §1
# AgNbp2 = biological target: AgNbp2
# How it was run: as §1
# AgRvs167 = biological target: AgRvs167
# How it was run: as §1
# AgSho1 = biological target: AgSho1
# How it was run: as §1
# AgSla1-D1-D2 = biological target: AgSla1-D1-D2
# How it was run: as §1
# AgSla1-D3 = biological target: AgSla1-D3
# How it was run: as §1
# CaAbp1-D1 = biological target: CaAbp1-D1
# How it was run: as §1
# CaAbp1-D2 = biological target: CaAbp1-D2
# How it was run: as §1
# CaBbc1 = biological target: CaBbc1
# How it was run: as §1
# CaBem1-D1 = biological target: CaBem1-D1
# How it was run: as §1
# CaBzz1-D1 = biological target: CaBzz1-D1
# How it was run: as §1
# CaBzz1-D2 = biological target: CaBzz1-D2
# How it was run: as §1
# CaCyk3 = biological target: CaCyk3
# How it was run: as §1
# CaFus1 = biological target: CaFus1
# How it was run: as §1
# CaHof1 = biological target: CaHof1
# How it was run: as §1
# CaHse1 = biological target: CaHse1
# How it was run: as §1
# CaLsb1 = biological target: CaLsb1
# How it was run: as §1
# CaLsb4 = biological target: CaLsb4
# How it was run: as §1
# CaMyo5 = biological target: CaMyo5
# How it was run: as §1
binder,measurement,setting,value
GKLKHIPRRPYEIER,SPOT peptide array binding signal intensity,CaNbp2,≤ 0
same,SPOT peptide array binding signal intensity,CaRvs167,2.83
same,SPOT peptide array binding signal intensity,CaRvs167-3,≤ 0
same,SPOT peptide array binding signal intensity,CaSho1,≤ 0
same,SPOT peptide array binding signal intensity,CaSla1-D1-D2,≤ 0
same,SPOT peptide array binding signal intensity,CaSla1-D3,≤ 0
same,SPOT peptide array binding signal intensity,ScAbp1,7
same,SPOT peptide array binding signal intensity,ScBbc1,55.2
same,SPOT peptide array binding signal intensity,ScBem1-D1,6
same,SPOT peptide array binding signal intensity,ScBzz1-D1,12
same,SPOT peptide array binding signal intensity,ScBzz1-D2,1
same,SPOT peptide array binding signal intensity,ScCyk3,17.5
same,SPOT peptide array binding signal intensity,ScFus1,≤ 0
same,SPOT peptide array binding signal intensity,ScHof1,≤ 0
same,SPOT peptide array binding signal intensity,ScHse1,150
same,SPOT peptide array binding signal intensity,ScLsb1,12.5
same,SPOT peptide array binding signal intensity,ScLsb2,≤ 0
same,SPOT peptide array binding signal intensity,ScLsb3,122
same,SPOT peptide array binding signal intensity,ScLsb4,5
same,SPOT peptide array binding signal intensity,ScMyo3,1.5
same,SPOT peptide array binding signal intensity,ScMyo5,0.5
same,SPOT peptide array binding signal intensity,ScNbp2,26.5
same,SPOT peptide array binding signal intensity,ScPex13,17.5
same,SPOT peptide array binding signal intensity,ScRvs167,16.7
same,SPOT peptide array binding signal intensity,ScSho1,71.5
same,SPOT peptide array binding signal intensity,ScSla1-D1-D2,12
same,SPOT peptide array binding signal intensity,ScSla1-D3,0.75
same,SPOT peptide array binding signal intensity,SpAbp1-D1,11
same,SPOT peptide array binding signal intensity,SpBbc1,1.75
same,SPOT peptide array binding signal intensity,SpBzz1-D1,240
same,SPOT peptide array binding signal intensity,SpBzz1-D2,≤ 0
same,SPOT peptide array binding signal intensity,SpCyk3,2.5
same,SPOT peptide array binding signal intensity,SpHof1,8
same,SPOT peptide array binding signal intensity,SpHof1-2,1
same,SPOT peptide array binding signal intensity,SpHof1-3,44.2
same,SPOT peptide array binding signal intensity,SpHse1,21
same,SPOT peptide array binding signal intensity,SpLsb1,12
same,SPOT peptide array binding signal intensity,SpLsb4,53.5
same,SPOT peptide array binding signal intensity,SpMyo1,0.75
same,SPOT peptide array binding signal intensity,SpNbp2,≤ 0
same,SPOT peptide array binding signal intensity,SpPex13,≤ 0
same,SPOT peptide array binding signal intensity,SpRvs167,3.17
same,SPOT peptide array binding signal intensity,SpSla1-D1-D2,≤ 0
same,SPOT peptide array binding signal intensity,SpSla1-D3,≤ 0
VPPVPLPFGIPPFPM,SPOT peptide array binding signal intensity,AgAbp1,3
same,SPOT peptide array binding signal intensity,AgBbc1,≤ 0
same,SPOT peptide array binding signal intensity,AgBem1-D1,288
same,SPOT peptide array binding signal intensity,AgBzz1-D1,6
same,SPOT peptide array binding signal intensity,AgBzz1-D2,10
same,SPOT peptide array binding signal intensity,AgCyk3,≤ 0
same,SPOT peptide array binding signal intensity,AgFus1,≤ 0
same,SPOT peptide array binding signal intensity,AgHof1,338
same,SPOT peptide array binding signal intensity,AgHse1,51
same,SPOT peptide array binding signal intensity,AgLsb1,2
same,SPOT peptide array binding signal intensity,AgLsb4,≤ 0
same,SPOT peptide array binding signal intensity,AgMyo5,720
same,SPOT peptide array binding signal intensity,AgNbp2,5
same,SPOT peptide array binding signal intensity,AgRvs167,≤ 0
same,SPOT peptide array binding signal intensity,AgSho1,4
same,SPOT peptide array binding signal intensity,AgSla1-D1-D2,4
same,SPOT peptide array binding signal intensity,AgSla1-D3,5.75
same,SPOT peptide array binding signal intensity,CaAbp1-D1,8
same,SPOT peptide array binding signal intensity,CaAbp1-D2,11
same,SPOT peptide array binding signal intensity,CaBbc1,2.5
same,SPOT peptide array binding signal intensity,CaBem1-D1,20
same,SPOT peptide array binding signal intensity,CaBzz1-D1,32
same,SPOT peptide array binding signal intensity,CaBzz1-D2,≤ 0
same,SPOT peptide array binding signal intensity,CaCyk3,3
same,SPOT peptide array binding signal intensity,CaFus1,102
same,SPOT peptide array binding signal intensity,CaHof1,≤ 0
same,SPOT peptide array binding signal intensity,CaHse1,2.5
same,SPOT peptide array binding signal intensity,CaLsb1,0.25
same,SPOT peptide array binding signal intensity,CaLsb4,27.5
same,SPOT peptide array binding signal intensity,CaMyo5,296
same,SPOT peptide array binding signal intensity,CaNbp2,88.5
same,SPOT peptide array binding signal intensity,CaRvs167,1.33
same,SPOT peptide array binding signal intensity,CaRvs167-3,2.5
same,SPOT peptide array binding signal intensity,CaSho1,25
same,SPOT peptide array binding signal intensity,CaSla1-D1-D2,34
same,SPOT peptide array binding signal intensity,CaSla1-D3,25.8
same,SPOT peptide array binding signal intensity,ScAbp1,≤ 0
same,SPOT peptide array binding signal intensity,ScBbc1,≤ 0
same,SPOT peptide array binding signal intensity,ScBem1-D1,1
same,SPOT peptide array binding signal intensity,ScBzz1-D1,≤ 0
same,SPOT peptide array binding signal intensity,ScBzz1-D2,2.5
same,SPOT peptide array binding signal intensity,ScCyk3,2.5
same,SPOT peptide array binding signal intensity,ScFus1,≤ 0
same,SPOT peptide array binding signal intensity,ScHof1,144
same,SPOT peptide array binding signal intensity,ScHse1,47
same,SPOT peptide array binding signal intensity,ScLsb1,0.75
same,SPOT peptide array binding signal intensity,ScLsb2,≤ 0
same,SPOT peptide array binding signal intensity,ScLsb3,6.5
same,SPOT peptide array binding signal intensity,ScLsb4,≤ 0
same,SPOT peptide array binding signal intensity,ScMyo3,867
same,SPOT peptide array binding signal intensity,ScMyo5,308
same,SPOT peptide array binding signal intensity,ScNbp2,23
same,SPOT peptide array binding signal intensity,ScPex13,772
same,SPOT peptide array binding signal intensity,ScRvs167,0.333
same,SPOT peptide array binding signal intensity,ScSho1,41
same,SPOT peptide array binding signal intensity,ScSla1-D1-D2,≤ 0
same,SPOT peptide array binding signal intensity,ScSla1-D3,7.5
same,SPOT peptide array binding signal intensity,SpAbp1-D1,2
same,SPOT peptide array binding signal intensity,SpBbc1,1.5
same,SPOT peptide array binding signal intensity,SpBzz1-D1,236
same,SPOT peptide array binding signal intensity,SpBzz1-D2,1.5
same,SPOT peptide array binding signal intensity,SpCyk3,1
same,SPOT peptide array binding signal intensity,SpHof1,4
same,SPOT peptide array binding signal intensity,SpHof1-2,9.5
same,SPOT peptide array binding signal intensity,SpHof1-3,7
same,SPOT peptide array binding signal intensity,SpHse1,70.8
same,SPOT peptide array binding signal intensity,SpLsb1,≤ 0
same,SPOT peptide array binding signal intensity,SpLsb4,51.5
same,SPOT peptide array binding signal intensity,SpMyo1,775
same,SPOT peptide array binding signal intensity,SpNbp2,7
same,SPOT peptide array binding signal intensity,SpPex13,9.5
same,SPOT peptide array binding signal intensity,SpRvs167,24.5
same,SPOT peptide array binding signal intensity,SpSla1-D1-D2,3
same,SPOT peptide array binding signal intensity,SpSla1-D3,6
